Assay results as given in the supplement of paper PMC7411640.
Where a name gives a salt, the structure may show the parent alone.

Test system: MDA-MB-468
Experiment: phospho-S6 immunofluorescence (DAPI-normalised), per-plate z-score; higher = higher phospho-S6 signal (less pathway suppression)
Settings: 24 h
Method: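 GPCR-targeted compound library (MedChemExpress HY-L006) tested on MDA-MB-468 PTEN-null TNBC cells in 384-well plates at 0.1, 1 or 10 uM, combined with vehicle, GDC0941 450 nM or lapatinib 1 uM, for 24 h. Phospho-S6 (S240/244) immunofluorescence normalised to DAPI and expressed as a per-plate z-score; values are the mean of biological triplicates.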

SMILES	phospho-S6 immunofluorescence (z-score) (co-treatment: GDC0941 450 nM)	phospho-S6 immunofluorescence (z-score) (co-treatment: lapatinib 1 uM)	phospho-S6 immunofluorescence (z-score) (co-treatment: vehicle)
CN1CC2c3ccccc3Oc3ccc(Cl)cc3C2C1 (centres undefined) [Asenapine (maleate)] (compound 10 µM)	0.37	-1.57	-0.61
C[C@@H](O)[C@@H]1NC(=O)[C@H](CCCCN)NC(=O)[C@@H](Cc2c[nH]c3ccccc23)NC(=O)[C@H](Cc2ccccc2)NC(=O)[C@@H](NC(=O)[C@H](N)Cc2ccccc2)CSSC[C@@H](C(=O)N[C@H](CO)[C@@H](C)O)NC1=O [Octreotide (acetate)] (compound 10 µM)	0.59	1.9	-0.73
NC(=O)C(c1ccccc1)(c1ccccc1)[C@@H]1CCN(CCc2ccc3c(c2)CCO3)C1 [Darifenacin (hydrobromide)] (compound 10 µM)	-1.6	-1.5	0.03
C=C[C@@]1(C)CC(=O)[C@]2(O)[C@@]3(C)[C@@H](O)CCC(C)(C)[C@@H]3[C@H](O)[C@H](OC(C)=O)[C@@]2(C)O1 [Forskolin] (compound 10 µM)	1.82	2.65	0.23
OCc1ccc(-c2nn(Cc3ccccc3)c3ccccc23)o1 [Lificiguat] (compound 10 µM)	3.23	2.82	0.54
CC(CCc1ccccc1)NCC(O)c1ccc(O)c(C(N)=O)c1 (centres undefined) [Labetalol (hydrochloride)] (compound 10 µM)	0.84	-0.16	0.83
CC(C)NCC(O)COc1ccc(CCOCC2CC2)cc1 (centres undefined) [Betaxolol (hydrochloride)] (compound 10 µM)	0.79	0.07	0.74
CCC(=O)NC[C@@H]1C[C@H]1c1cccc2c1CCO2 [Tasimelteon] (compound 10 µM)	-1.06	-0.25	0.27
